# Measurements taken from PubChem BioAssay AID463173 (ICCB-Longwood Screening Facility, Harvard Medical School, 2010).
# Screen size: about 52,000 compounds; about 4,300 (8.3%) were called active. For the sample, actives were picked, then their nearest neighbours and some compounds at random. Values without a mark were called inactive. No stated cut-off is given here; in the data, active means survival mostly below about 52% (no sharp cut-off); inactive means mostly above about 56%.
# Tested on: DeltatarO mutant
# Assay: growth inhibition of S. aureus wild type versus tarO mutant, primary screen, teichoic acid synthesis inhibitors, RN4220, OD600 (AID 463173)
# Conditions: OD600, 18 h, stronger effect = lower value, screened at 18.75 µg/mL (by protocol)
row,SMILES,survival
1,O=c1c2sc3ccccc3c2n(Cc2ccccc2Cl)c(=O)n1Cc1ccccc1,56%
2,COc1cc(C(=O)N2CCN(CCc3ccccn3)CC2)cc(OC)c1OC,66%
3,COc1ccc(C)cc1NC(=O)c1nnn(Cc2cccc(Br)c2)c1N,87%
4,COC(=O)c1cccc(NC(=O)Nc2cc(C(=O)NCc3cccc(F)c3)ccc2N2CCCC2)c1,91%
5,CCOC(=O)c1cc(-c2ccccc2)n(CCC(=O)NCCc2ccccc2)c1C,0% (active)
6,COc1ccc2c(c1)CCc1c(C(=O)Nc3c(C)nn(Cc4ccc(Cl)cc4)c3C)noc1-2,107%
7,CCC(C(=O)Nc1cc(Cl)ccc1OC)n1nc(-c2ccccc2)ccc1=O (stereo not drawn),24% (active)
8,Oc1cccc(N=Cc2sc(=S)n(C3CCCCC3)c2O)c1,84%
9,N#Cc1ccc(OC(=O)c2cc(-c3ccc4c(c3)OCCO4)on2)cc1,117%
10,Cn1c(CNC(=O)CSc2n[nH]c(-c3ccccc3Cl)n2)nc2ccccc21,75%
11,Cc1ccc(NC(=O)c2ccc(CNS(=O)(=O)c3ccc4c(c3)C(C)(C)C(=O)N4C)cc2)cc1C,62%
12,Brc1cccc(-c2cnn3c(-c4ccccc4)cc(-c4ccccc4)nc23)c1,74%
13,Cc1cccc(OCC(=O)Nc2cccc3cccnc23)c1C,60% (active)
14,Cc1ccc(OCCSc2nc3ccccc3n2CC(=O)N2CCCCC2)c(C)c1,51%
15,CCOc1ccc(S(=O)(=O)Nc2ccc3oc4c(c3c2)CC(C)CC4)cc1 (stereo not drawn),44%
16,CCCN(CCC)C(=O)CSc1nnc2cc(C)c3ccccc3n12,76%
17,Cc1cc(C)n(-c2n[nH]c(=S)c3ccccc23)n1,81%
18,N#C/C(=C\c1ccc(-c2ccc(Cl)c(C(=O)O)c2)o1)c1nc2ccccc2[nH]1,55% (active)
19,Cn1c(=O)n(C)c2cc(N3CCCCC3)c(NC(=O)Nc3ccc(Br)cc3)cc21,88%
20,CCC(=O)N1c2ccccc2CC1C(=O)NCCN1CCN(c2cc(Cl)ccc2C)CC1 (stereo not drawn),52% (active)

row,SMILES,survival
1,O=C1c2ccccc2-c2nc3ncnn3c(-c3ccc4c(c3)OCO4)c21,49% (active)
2,COc1ccc(CNc2oc(-c3ccc(COc4ccccc4C)o3)nc2C#N)cc1,50%
3,O=C(c1ccccc1Cl)N1CCCC(c2nc3c(nnn3Cc3ccc(F)cc3F)c(=O)[nH]2)C1 (stereo not drawn),56%
4,CCN(c1ccccc1)S(=O)(=O)c1nnc(NC(=O)c2cccs2)s1,28% (active)
5,NC(=O)c1c(NC(=O)c2noc3c2CCCC3)sc2c1CCCC2,40% (active)
6,CC(C)(C)OC(=O)N1CCC(c2c(C(=O)NCc3ccccn3)cnn2-c2ccccc2Cl)CC1,-4% (active)
7,CC(C)(C)c1ccc(-c2ncccc2O)cc1,53%
8,COc1nc(-c2ccccc2)ccc1-c1noc(-c2ccccc2Br)n1,-1% (active)
9,Cc1cc(Nc2cc(Cl)ccc2C)n2nc(-c3ccccc3)nc2n1,49%
10,O=S(=O)(NCCc1csc2nc(-c3ccccc3)nn12)c1ccc(Cl)s1,86%
11,CCOc1ccc(-n2c(SCC(=O)Nc3ccc(CC)cc3)nc3c(oc4ccccc43)c2=O)cc1,71%
12,Cc1nc2sc(C)c(C)n2c(=O)c1S(=O)(=O)N1CCN(c2ccccc2F)CC1,68%
13,CCC(=O)n1nc(-c2ccccc2)nc1N,104%
14,Cc1cc(C)n(-c2nc3cc(Cl)ccc3nc2N2CCN(c3ccccc3F)CC2)n1,98%
15,COc1ccc(-c2c3c(=O)n(C)c(=O)n(C)c3c3c(-c4ccc(C)cc4)nc4ccccc4n23)cc1,82%
16,Cc1ccc(C)c(N2CCN(C3=C(c4ccccc4)C(=O)c4ccccc43)CC2)c1,100%
17,CN(C1CCCCC1)S(=O)(=O)c1ccc(C(=O)Nc2sc3c(c2C(N)=O)CC(C)(C)NC3(C)C)cc1,84%
18,Cc1ccccc1NS(=O)(=O)c1nnc(NC(=O)c2ccco2)s1,88%
19,CCc1ccc(CN(Cc2ccco2)c2cnc(S(C)(=O)=O)nc2C(=O)Nc2cccc(C)c2)cc1,46%
20,COC(=O)CN(C#N)c1nc(C)cc(C)n1,94%

row,SMILES,survival
1,COc1ccccc1NC(=O)N(Cc1cc2c(C)ccc(C)c2[nH]c1=O)CC1CCCO1 (stereo not drawn),94%
2,O=C(Cn1ncc2c3ccccc3n(Cc3ccc(F)cc3)c2c1=O)NCCC1=CCCCC1,85%
3,Cc1ccc(-n2nc3cc(C)c(NC(=O)Cc4ccc(Cl)cc4)cc3n2)cc1,64%
4,COc1ccccc1/C=C/c1nc(C#N)c(NC2CCCCC2)o1,85%
5,Cc1ccc(NC(=O)CSc2nc(C)cc(C)c2C(=O)Nc2cccc(C)c2)cc1,49%
6,O=C(CCn1ccc2cc(S(=O)(=O)N3CCCC3)ccc21)NCc1ccccc1F,94%
7,COc1ccc(CNC(=O)CCn2nc(C)c3c(C)n(-c4ccccc4)nc3c2=O)cc1OC,0% (active)
8,CCOc1c(Br)cc(C2CC(=O)Nc3cc4c(cc32)OCO4)cc1OC (stereo not drawn),127%
9,CC(C)c1ccc(S(=O)(=O)NCc2ccc3c(c2)CCN3C(=O)c2ccccc2)cc1,87%
10,Cc1ccccc1-c1nc(NC(=O)CSc2ncnc3sc4c(c23)CCCC4)ns1,92%
11,Cc1ccc(CN(Cc2ccco2)C(=O)COc2cc(C)c(Cl)c(C)c2)cc1,58%
12,Cc1ccc(O)c(NC(=O)CCS(=O)(=O)c2nc(-c3cccs3)cc(C(F)(F)F)n2)c1,51%
13,CCOC(=O)c1sc(NC(=O)CSc2nnc(Cn3nnc4ccccc43)n2C)nc1C,94%
14,O=c1c2ccccc2n(Cc2ccccc2F)c(=O)n1-c1cccc(F)c1,68%
15,CC(=O)N1CCc2c(sc3c2c(=O)n(-c2ccccc2)c(=O)n3CC(=O)Nc2ccccc2C)C1,71%
16,Cc1cccc(C)c1Nc1c(-c2ccc(O)cc2)nc2sccn12,28% (active)
17,COc1ccc(CCN2C(=O)c3[nH]nc(-c4ccccc4O)c3C2c2ccccc2)cc1 (stereo not drawn),22% (active)
18,CCOC(=O)C1=C(CN2CCN(c3ccc(C)cc3C)CC2)NC(=O)NC1c1ccc(OC)cc1 (stereo not drawn),97%
